In the supplement of paper PMC4466140:

biological target: AgAbp1; assay: SPOT peptide array binding signal intensity (averaged, normalized) (arbitrary units (background-subtracted, floor 0; scale differs between SH3 domains)); higher = stronger binding of the SH3 domain to the peptide
In short: (§1)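 Spot intensities were captured after detection with anti-GST antibody, an HRP-linked anti-mouse secondary and luminol, and quantified with Genespotter. The probes were GST-fused SH3 domains from four yeast species, produced in E. coli BL21(DE3), purified on glutathione Sepharose and incubated at 10 μg/ml overnight at 4°C on cellulose-bound synthetic 15-mer peptides with cysteines replaced by serines. Binding signal is the normalized, background-subtracted spot intensity averaged over replicates, and its arbitrary units differ between domains.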

Binder | SPOT peptide array binding signal intensity
IFLRISINFPLNYPN | 76

biological target: AgBbc1; assay: as above
In short: as §1

Binder | SPOT peptide array binding signal intensity
IFLRISINFPLNYPN | 233

biological target: AgBem1-D1; assay: as above
In short: as §1

Binder | SPOT peptide array binding signal intensity
IFLRISINFPLNYPN | 952

biological target: AgBzz1-D1; assay: as above
In short: as §1

Binder | SPOT peptide array binding signal intensity
IFLRISINFPLNYPN | 1120

biological target: AgBzz1-D2; assay: as above
In short: as §1

Binder | SPOT peptide array binding signal intensity
IFLRISINFPLNYPN | 412

biological target: AgCyk3; assay: as above
In short: as §1

Binder | SPOT peptide array binding signal intensity
IFLRISINFPLNYPN | 52.5

biological target: AgFus1; assay: as above
In short: as §1

Binder | SPOT peptide array binding signal intensity
IFLRISINFPLNYPN | 4330

biological target: AgHof1; assay: as above
In short: as §1

Binder | SPOT peptide array binding signal intensity
IFLRISINFPLNYPN | 218

biological target: AgHse1; assay: as above
In short: as §1

Binder | SPOT peptide array binding signal intensity
IFLRISINFPLNYPN | 2460

biological target: AgLsb1; assay: as above
In short: as §1

Binder | SPOT peptide array binding signal intensity
IFLRISINFPLNYPN | 68.8

biological target: AgLsb4; assay: as above
In short: as §1

Binder | SPOT peptide array binding signal intensity
IFLRISINFPLNYPN | 2440

biological target: AgMyo5; assay: as above
In short: as §1

Binder | SPOT peptide array binding signal intensity
IFLRISINFPLNYPN | 29.5

biological target: AgNbp2; assay: as above
In short: as §1

Binder | SPOT peptide array binding signal intensity
IFLRISINFPLNYPN | 1630

biological target: AgRvs167; assay: as above
In short: as §1

Binder | SPOT peptide array binding signal intensity
IFLRISINFPLNYPN | 162

biological target: AgSho1; assay: as above
In short: as §1

Binder | SPOT peptide array binding signal intensity
IFLRISINFPLNYPN | 2150

biological target: AgSla1-D1-D2; assay: as above
In short: as §1

Binder | SPOT peptide array binding signal intensity
IFLRISINFPLNYPN | 74.2

biological target: AgSla1-D3; assay: as above
In short: as §1

Binder | SPOT peptide array binding signal intensity
IFLRISINFPLNYPN | 73.9

biological target: CaAbp1-D1; assay: as above
In short: as §1

Binder | SPOT peptide array binding signal intensity
IFLRISINFPLNYPN | 448

biological target: CaAbp1-D2; assay: as above
In short: as §1

Binder | SPOT peptide array binding signal intensity
IFLRISINFPLNYPN | 305

biological target: CaBbc1; assay: as above
In short: as §1

Binder | SPOT peptide array binding signal intensity
IFLRISINFPLNYPN | 487

biological target: CaBem1-D1; assay: as above
In short: as §1

Binder | SPOT peptide array binding signal intensity
IFLRISINFPLNYPN | 666

biological target: CaBzz1-D1; assay: as above
In short: as §1

Binder | SPOT peptide array binding signal intensity
IFLRISINFPLNYPN | 1170

biological target: CaBzz1-D2; assay: as above
In short: as §1

Binder | SPOT peptide array binding signal intensity
IFLRISINFPLNYPN | 821

biological target: CaCyk3; assay: as above
In short: as §1

Binder | SPOT peptide array binding signal intensity
IFLRISINFPLNYPN | 107

biological target: CaFus1; assay: as above
In short: as §1

Binder | SPOT peptide array binding signal intensity
IFLRISINFPLNYPN | 7820

biological target: CaHof1; assay: as above
In short: as §1

Binder | SPOT peptide array binding signal intensity
IFLRISINFPLNYPN | 1.25

biological target: CaHse1; assay: as above
In short: as §1

Binder | SPOT peptide array binding signal intensity
IFLRISINFPLNYPN | 1570

biological target: CaLsb1; assay: as above
In short: as §1

Binder | SPOT peptide array binding signal intensity
IFLRISINFPLNYPN | 63.5

biological target: CaLsb4; assay: as above
In short: as §1

Binder | SPOT peptide array binding signal intensity
IFLRISINFPLNYPN | 477

biological target: CaMyo5; assay: as above
In short: as §1

Binder | SPOT peptide array binding signal intensity
IFLRISINFPLNYPN | 156

biological target: CaNbp2; assay: as above
In short: as §1

Binder | SPOT peptide array binding signal intensity
IFLRISINFPLNYPN | 2110

biological target: CaRvs167; assay: as above
In short: as §1

Binder | SPOT peptide array binding signal intensity
IFLRISINFPLNYPN | 750

biological target: CaRvs167-3; assay: as above
In short: as §1

Binder | SPOT peptide array binding signal intensity
IFLRISINFPLNYPN | 1500

biological target: CaSho1; assay: as above
In short: as §1

Binder | SPOT peptide array binding signal intensity
IFLRISINFPLNYPN | 2060

biological target: CaSla1-D1-D2; assay: as above
In short: as §1

Binder | SPOT peptide array binding signal intensity
IFLRISINFPLNYPN | 602

biological target: CaSla1-D3; assay: as above
In short: as §1

Binder | SPOT peptide array binding signal intensity
IFLRISINFPLNYPN | 1050

biological target: ScAbp1; assay: as above
In short: as §1

Binder | SPOT peptide array binding signal intensity
IFLRISINFPLNYPN | 93.2
